# Results filed as inconclusive are left out. Activity calls are given as the source filed them. The calls were made as follows: active = hit-call score of the fitted dose curve at least 0.9, where 1 is the maximum; inconclusive = response in the unintended direction; inactive = score below 0.9.
# Target: Collagenase 3 (Homo sapiens) (UniProt P45452)
# Test: NVS_ENZ_hMMP13: NovaScreen (NVS) Enzymatic Assay for human Matrix Metalloproteinase-13 (MMP13) (AID 2283182)
# Description: NVS_ENZ_hMMP13 is a biochemical, single-readout assay that uses extracted gene-proteins in a cell-free assay. Measurements were taken 1 hour after chemical dosing in a 96-well plate.NVS_ENZ_hMMP13 is one of one assay component(s) measured or calculated from the NVS_ENZ_hMMP13 assay. It is designed to make measurements of enzyme activity, a form of enzyme reporter, as detected with fluorescence intensity signals by Fluorescence technology.Data from the assay component NVS_ENZ_hMMP13 was analyzed into 1 assay endpoint. This assay endpoint, NVS_ENZ_hMMP13, was analyzed in the positive analysis fitting direction relative to DMSO as the negative control and baseline of activity. Using a type of enzyme reporter, loss-of-signal activity can be used to understand changes in the enzymatic activity as they relate to the gene MMP13. Furthermore, this assay endpoint can be referred to as a primary readout, because this assay has produced multiple assay endpoints where this one serves a enzymatic activity function. To generalize the intended target to other relatable targets, this assay endpoint is annotated to the protease intended target family, where the subfamily is matrix metalloproteinase.
# Binding assays used specific radioligands (tritiated, iodinated) with non-radioactive competitive displacement ligands in agonist or antagonist protocols (as indicated) and various reference compounds and inhibitors to titrate specific binding to receptors and transporters. Most enzyme assays (CYPs, kinases, phosphatases, proteases, HDACs) used recombinant protein and specific substrates (fluorescence mostly, some colorimetric and radioactive) and inhibitors, followed by a biochemical separation of substrate and product. All assays for the biochemical HTS were initially run in duplicate at a single concentration (10 uM for CYP450 assays and 25 uM for all others). Assay-chemical combinations meeting a pre-defined threshold (e.g., 30% inhibition and other criteria defined below) were then run in singleton concentration-response format with maximum concentration of 20 uM for CYPs and 50 uM for all others. Each assay was run with positive and negative controls, and concurrent controls on every plate. The follow-up (secondary) screen tested active chemical-pairs in concentration series, as well as a few additional assays not tested in the primary screen, some selected negative inactives, and several cases re-run in the concentration series for confirmatory purposes.
Structure (SMILES),outcome,AC50
CCCCCCCCCCCCCCCO,inactive,
CNS(=O)(=O)c1cc(C(=O)N2CCC(CCN3C4CCC3CC(n3c(C)nc5ccccc53)C4)(c3cccc(F)c3)CC2)c(Cl)cc1F (stereo unspecified),,14.5 µM (active)
CCCCC(CC)COC(=O)c1ccc(C(=O)OCC(CC)CCCC)cc1 (stereo unspecified),inactive,
Nc1ccc(Nc2ccccc2)cc1,,5.61 µM (active)
COC(=O)c1c(Cl)c(Cl)c(C(=O)OC)c(Cl)c1Cl,inactive,
O=C(O)c1cc(N=Nc2ccc(S(=O)(=O)Nc3ccccn3)cc2)ccc1O,,19.5 µM (active)
CC(C)CCCCCCCOC(=O)CCCCC(=O)OCCCCCCCC(C)C,inactive,
CCc1cc(SCc2sc(-c3ccc(C(F)(F)F)cc3)nc2CN2CCN(c3ccc(OC)cc3)CC2)ccc1OCC(=O)O,,5.85 µM (active)
Fc1ccccc1[C@@H](F)COC1CCC(Nc2ncnc3[nH]ncc23)CC1 (stereo partly specified),inactive,
O=C(O)CCN(C1(C(=O)NO)CCCC1)S(=O)(=O)c1ccc(Oc2ccc(F)cc2)cc1,,0.0041 µM (active)
CC(C)(O)c1coc(S(=O)(=O)NC(=O)Nc2c3c(cc4c2CCC4)CCC3)c1,,20.6 µM (active)
